Columns and labels:
[1] = target: Sphingosine kinase 1 (Homo sapiens) (UniProt Q9NYA1); details: at 1 µM;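 further: mean SPHK1 inhibition value reported from the GSK PKIS kinase panel screen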
[2] = target: T1, Sphingosine kinase 2 (Homo sapiens) (UniProt Q9NRA0); details: at 0.1 µM
T1 sequence (whole entry): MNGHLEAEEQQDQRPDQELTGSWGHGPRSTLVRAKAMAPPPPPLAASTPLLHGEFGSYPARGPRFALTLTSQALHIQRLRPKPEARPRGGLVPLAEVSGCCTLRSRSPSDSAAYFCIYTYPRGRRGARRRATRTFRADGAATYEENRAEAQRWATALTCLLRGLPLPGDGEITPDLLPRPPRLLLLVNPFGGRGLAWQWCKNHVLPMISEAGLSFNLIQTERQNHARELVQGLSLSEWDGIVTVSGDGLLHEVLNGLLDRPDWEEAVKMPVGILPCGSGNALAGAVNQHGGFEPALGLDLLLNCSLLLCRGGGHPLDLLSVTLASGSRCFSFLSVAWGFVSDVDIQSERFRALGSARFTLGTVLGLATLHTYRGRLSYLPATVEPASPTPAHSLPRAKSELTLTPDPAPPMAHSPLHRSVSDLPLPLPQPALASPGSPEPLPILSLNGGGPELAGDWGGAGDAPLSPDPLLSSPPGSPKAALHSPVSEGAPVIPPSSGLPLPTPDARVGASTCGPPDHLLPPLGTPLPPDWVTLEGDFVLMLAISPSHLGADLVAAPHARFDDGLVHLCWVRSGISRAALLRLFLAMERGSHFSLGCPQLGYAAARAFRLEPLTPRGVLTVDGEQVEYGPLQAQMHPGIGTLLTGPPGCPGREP

[3] = target: T1, Sphingosine kinase 2 (Homo sapiens); details: at 1 µM
[4] = target: Casein kinase II subunit alpha (Homo sapiens) (UniProt P68400); details: at 0.1 µM
Chain of Casein kinase II subunit alpha (Homo sapiens) (P68400 whole entry, looked up): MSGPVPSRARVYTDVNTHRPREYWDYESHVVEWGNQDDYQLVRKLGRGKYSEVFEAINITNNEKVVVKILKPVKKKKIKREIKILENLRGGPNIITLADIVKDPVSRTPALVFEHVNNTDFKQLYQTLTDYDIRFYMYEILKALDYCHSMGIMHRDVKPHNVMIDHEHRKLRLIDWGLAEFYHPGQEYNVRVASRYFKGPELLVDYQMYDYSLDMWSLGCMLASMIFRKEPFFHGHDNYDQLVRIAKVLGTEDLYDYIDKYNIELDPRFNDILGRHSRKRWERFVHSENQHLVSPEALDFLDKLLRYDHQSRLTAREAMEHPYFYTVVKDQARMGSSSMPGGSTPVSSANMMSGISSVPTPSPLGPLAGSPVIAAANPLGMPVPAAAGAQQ

[5] = target: Casein kinase II subunit alpha (Homo sapiens) (UniProt P68400); details: at 1 µM
[6] = target: T2, Inhibitor of nuclear factor kappa-B kinase subunit alpha (Homo sapiens) (UniProt O15111); details: at 0.1 µM
T2 sequence (whole entry): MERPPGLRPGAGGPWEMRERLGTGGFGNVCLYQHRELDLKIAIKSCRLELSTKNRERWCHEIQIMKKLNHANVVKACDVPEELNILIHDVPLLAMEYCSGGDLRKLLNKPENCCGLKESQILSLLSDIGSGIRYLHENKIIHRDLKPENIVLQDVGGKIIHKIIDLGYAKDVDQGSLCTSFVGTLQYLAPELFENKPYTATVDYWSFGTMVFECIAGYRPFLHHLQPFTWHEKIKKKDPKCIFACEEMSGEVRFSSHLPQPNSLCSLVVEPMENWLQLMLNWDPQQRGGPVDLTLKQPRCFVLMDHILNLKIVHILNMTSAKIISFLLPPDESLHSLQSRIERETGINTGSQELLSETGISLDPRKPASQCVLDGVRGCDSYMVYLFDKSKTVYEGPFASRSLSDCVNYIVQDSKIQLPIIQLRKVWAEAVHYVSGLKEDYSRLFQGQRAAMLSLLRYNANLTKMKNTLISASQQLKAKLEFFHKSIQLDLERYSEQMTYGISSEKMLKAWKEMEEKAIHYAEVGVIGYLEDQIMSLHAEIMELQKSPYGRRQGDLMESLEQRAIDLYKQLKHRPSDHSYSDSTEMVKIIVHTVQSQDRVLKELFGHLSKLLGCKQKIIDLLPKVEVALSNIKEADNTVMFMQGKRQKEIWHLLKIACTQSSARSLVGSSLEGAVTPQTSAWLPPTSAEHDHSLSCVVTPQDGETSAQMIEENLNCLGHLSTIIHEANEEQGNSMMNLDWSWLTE

[7] = target: T2, Inhibitor of nuclear factor kappa-B kinase subunit alpha (Homo sapiens); details: at 1 µM
[8] = target: T3, Inhibitor of nuclear factor kappa-B kinase subunit beta (Homo sapiens) (UniProt O14920); details: at 0.1 µM
T3 sequence (whole entry): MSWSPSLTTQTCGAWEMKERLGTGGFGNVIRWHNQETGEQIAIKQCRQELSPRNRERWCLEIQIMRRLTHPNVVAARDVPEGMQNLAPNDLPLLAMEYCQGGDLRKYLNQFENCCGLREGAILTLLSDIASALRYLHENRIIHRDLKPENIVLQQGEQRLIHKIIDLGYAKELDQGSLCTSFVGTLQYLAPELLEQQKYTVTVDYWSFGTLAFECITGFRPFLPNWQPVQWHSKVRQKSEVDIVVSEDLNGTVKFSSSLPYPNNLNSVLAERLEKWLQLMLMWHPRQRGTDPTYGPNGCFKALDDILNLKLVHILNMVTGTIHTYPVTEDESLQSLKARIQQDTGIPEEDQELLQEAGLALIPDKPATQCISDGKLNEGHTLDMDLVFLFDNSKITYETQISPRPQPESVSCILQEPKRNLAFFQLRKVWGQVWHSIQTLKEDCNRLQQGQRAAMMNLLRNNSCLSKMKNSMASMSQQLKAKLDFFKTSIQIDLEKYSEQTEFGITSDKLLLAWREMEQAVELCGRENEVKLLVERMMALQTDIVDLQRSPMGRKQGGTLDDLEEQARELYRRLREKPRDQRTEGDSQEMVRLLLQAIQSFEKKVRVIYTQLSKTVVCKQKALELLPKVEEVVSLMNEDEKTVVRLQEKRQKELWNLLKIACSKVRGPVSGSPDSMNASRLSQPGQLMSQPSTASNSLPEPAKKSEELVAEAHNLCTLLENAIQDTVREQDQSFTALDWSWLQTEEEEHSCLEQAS

[9] = target: T3, Inhibitor of nuclear factor kappa-B kinase subunit beta (Homo sapiens); details: at 1 µM
[10] = target: T4, Inhibitor of nuclear factor kappa-B kinase subunit epsilon (Homo sapiens) (UniProt Q14164); details: at 0.1 µM
T4 sequence (whole entry): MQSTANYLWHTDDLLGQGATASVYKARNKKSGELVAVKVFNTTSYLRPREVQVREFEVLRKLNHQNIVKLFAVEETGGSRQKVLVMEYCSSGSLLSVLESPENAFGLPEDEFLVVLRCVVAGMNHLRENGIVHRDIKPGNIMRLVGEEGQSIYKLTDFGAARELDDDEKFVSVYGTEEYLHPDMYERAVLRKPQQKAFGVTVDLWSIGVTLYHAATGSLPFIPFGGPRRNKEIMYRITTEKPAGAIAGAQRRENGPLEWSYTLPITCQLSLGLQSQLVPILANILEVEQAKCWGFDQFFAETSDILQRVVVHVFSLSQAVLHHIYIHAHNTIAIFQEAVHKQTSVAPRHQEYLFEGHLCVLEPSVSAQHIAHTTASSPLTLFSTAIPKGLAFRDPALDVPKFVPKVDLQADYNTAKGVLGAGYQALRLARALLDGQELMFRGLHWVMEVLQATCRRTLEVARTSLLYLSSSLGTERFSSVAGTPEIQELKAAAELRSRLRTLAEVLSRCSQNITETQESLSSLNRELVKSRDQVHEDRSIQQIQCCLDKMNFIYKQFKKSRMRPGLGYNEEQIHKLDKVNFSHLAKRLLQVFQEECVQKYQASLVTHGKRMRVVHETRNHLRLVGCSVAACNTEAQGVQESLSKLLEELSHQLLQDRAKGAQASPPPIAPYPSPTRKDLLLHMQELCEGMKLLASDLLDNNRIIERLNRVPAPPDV

[11] = target: T4, Inhibitor of nuclear factor kappa-B kinase subunit epsilon (Homo sapiens); details: at 1 µM
[12] = target: T5, Serine/threonine-protein kinase Nek1 (Homo sapiens) (UniProt Q96PY6); details: at 0.1 µM
T5 sequence (whole entry): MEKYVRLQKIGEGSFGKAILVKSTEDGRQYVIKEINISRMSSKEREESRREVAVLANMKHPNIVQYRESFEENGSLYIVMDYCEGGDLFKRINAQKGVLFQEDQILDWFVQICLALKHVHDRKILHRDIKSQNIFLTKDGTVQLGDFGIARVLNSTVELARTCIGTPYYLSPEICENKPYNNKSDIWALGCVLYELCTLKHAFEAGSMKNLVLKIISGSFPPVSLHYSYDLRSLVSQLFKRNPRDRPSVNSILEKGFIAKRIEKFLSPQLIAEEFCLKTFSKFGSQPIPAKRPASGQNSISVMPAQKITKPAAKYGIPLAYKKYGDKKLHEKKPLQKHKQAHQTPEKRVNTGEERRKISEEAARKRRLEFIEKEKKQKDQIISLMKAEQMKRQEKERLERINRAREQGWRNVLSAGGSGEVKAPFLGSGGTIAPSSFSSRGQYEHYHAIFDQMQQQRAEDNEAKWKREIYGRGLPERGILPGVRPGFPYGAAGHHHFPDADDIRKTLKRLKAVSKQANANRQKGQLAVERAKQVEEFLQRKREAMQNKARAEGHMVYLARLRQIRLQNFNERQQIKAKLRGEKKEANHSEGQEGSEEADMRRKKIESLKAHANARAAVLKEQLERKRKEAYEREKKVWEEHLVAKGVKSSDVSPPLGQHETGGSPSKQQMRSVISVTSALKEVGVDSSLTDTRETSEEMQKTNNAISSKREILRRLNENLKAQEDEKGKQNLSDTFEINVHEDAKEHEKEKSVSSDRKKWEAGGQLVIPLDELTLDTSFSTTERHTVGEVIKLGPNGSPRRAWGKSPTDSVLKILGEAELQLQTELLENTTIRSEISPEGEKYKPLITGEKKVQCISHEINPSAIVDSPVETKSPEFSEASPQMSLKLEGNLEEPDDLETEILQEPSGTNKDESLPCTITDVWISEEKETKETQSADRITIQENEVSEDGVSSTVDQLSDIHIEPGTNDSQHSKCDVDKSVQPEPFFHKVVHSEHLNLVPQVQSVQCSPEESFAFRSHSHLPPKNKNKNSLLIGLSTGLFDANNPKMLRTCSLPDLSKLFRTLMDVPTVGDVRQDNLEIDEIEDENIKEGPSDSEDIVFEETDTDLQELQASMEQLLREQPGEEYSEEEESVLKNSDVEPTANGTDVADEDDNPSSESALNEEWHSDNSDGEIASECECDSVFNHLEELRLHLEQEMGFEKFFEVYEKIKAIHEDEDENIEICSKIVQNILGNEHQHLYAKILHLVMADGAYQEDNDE

[13] = target: T5, Serine/threonine-protein kinase Nek1 (Homo sapiens); details: at 1 µM
[14] = target: T6, Serine/threonine-protein kinase Nek2 (Homo sapiens) (UniProt P51955); details: at 0.1 µM
T6 sequence (whole entry): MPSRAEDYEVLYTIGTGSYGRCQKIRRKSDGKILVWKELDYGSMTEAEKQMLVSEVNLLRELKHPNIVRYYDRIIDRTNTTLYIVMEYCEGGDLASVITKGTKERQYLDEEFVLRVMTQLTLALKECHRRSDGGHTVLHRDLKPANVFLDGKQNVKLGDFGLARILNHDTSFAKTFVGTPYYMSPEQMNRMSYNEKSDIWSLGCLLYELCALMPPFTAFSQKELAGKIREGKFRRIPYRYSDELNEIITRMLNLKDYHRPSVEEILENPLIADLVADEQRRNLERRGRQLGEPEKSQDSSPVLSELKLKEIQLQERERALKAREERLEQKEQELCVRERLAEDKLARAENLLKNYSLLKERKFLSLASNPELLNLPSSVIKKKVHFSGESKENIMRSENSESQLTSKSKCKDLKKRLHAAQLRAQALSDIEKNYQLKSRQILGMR

[15] = target: T6, Serine/threonine-protein kinase Nek2 (Homo sapiens); details: at 1 µM
[16] = target: Serine/threonine-protein kinase Nek6 (Homo sapiens) (UniProt Q9HC98); details: at 0.1 µM
Chain of Serine/threonine-protein kinase Nek6 (Homo sapiens) (Q9HC98 whole entry): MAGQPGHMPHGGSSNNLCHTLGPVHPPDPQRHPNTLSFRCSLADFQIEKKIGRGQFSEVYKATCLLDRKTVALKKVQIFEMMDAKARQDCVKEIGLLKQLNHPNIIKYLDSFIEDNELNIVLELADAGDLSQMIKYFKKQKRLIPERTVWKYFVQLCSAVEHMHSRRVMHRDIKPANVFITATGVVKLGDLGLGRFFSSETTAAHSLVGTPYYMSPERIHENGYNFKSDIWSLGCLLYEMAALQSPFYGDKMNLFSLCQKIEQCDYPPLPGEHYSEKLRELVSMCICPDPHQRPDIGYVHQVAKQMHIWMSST

[17] = target: Serine/threonine-protein kinase Nek6 (Homo sapiens) (UniProt Q9HC98); details: at 1 µM
[18] = target: Serine/threonine-protein kinase Nek7 (Homo sapiens) (UniProt Q8TDX7); details: at 0.1 µM
Chain of Serine/threonine-protein kinase Nek7 (Homo sapiens) (Q8TDX7 whole entry, looked up): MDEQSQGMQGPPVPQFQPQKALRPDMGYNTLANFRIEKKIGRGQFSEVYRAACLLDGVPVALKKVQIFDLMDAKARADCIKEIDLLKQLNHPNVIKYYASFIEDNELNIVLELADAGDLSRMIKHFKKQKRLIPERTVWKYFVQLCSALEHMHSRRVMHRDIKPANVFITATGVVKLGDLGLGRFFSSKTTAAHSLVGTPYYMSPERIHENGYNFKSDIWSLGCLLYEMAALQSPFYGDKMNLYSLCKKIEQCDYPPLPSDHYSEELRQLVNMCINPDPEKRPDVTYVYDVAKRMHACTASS

[19] = target: Serine/threonine-protein kinase Nek7 (Homo sapiens) (UniProt Q8TDX7); details: at 1 µM
[20] = target: T7, Serine/threonine-protein kinase Nek9 (Homo sapiens) (UniProt Q8TD19); details: at 0.1 µM;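 further: reported value is the mean percent inhibition of NEK9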
T7 sequence (whole entry): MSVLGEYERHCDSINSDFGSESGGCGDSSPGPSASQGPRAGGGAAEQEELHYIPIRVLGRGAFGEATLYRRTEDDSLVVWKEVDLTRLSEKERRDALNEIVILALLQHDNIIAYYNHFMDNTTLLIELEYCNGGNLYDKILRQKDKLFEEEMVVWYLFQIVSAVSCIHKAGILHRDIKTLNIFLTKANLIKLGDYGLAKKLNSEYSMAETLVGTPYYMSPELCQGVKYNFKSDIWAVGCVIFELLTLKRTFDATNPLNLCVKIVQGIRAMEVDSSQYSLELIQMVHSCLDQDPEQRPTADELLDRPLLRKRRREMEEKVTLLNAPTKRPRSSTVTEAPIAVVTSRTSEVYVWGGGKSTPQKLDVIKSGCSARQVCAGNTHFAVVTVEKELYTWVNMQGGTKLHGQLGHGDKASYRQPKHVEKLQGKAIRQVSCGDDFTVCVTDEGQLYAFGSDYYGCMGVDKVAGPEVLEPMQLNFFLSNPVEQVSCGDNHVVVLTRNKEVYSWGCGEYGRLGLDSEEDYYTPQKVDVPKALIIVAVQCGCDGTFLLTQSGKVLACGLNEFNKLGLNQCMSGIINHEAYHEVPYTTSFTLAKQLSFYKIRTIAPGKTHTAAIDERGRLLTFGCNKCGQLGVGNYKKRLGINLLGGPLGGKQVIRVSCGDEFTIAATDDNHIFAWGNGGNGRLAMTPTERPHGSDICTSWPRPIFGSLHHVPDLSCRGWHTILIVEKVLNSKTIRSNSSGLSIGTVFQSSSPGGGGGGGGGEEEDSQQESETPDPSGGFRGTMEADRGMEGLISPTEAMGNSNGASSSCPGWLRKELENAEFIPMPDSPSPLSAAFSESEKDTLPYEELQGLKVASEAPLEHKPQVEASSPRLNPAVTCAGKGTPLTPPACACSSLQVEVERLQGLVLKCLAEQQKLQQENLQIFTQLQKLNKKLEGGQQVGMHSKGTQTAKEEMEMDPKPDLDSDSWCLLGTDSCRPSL

Chain of Sphingosine kinase 1 (Homo sapiens) (Q9NYA1 whole entry): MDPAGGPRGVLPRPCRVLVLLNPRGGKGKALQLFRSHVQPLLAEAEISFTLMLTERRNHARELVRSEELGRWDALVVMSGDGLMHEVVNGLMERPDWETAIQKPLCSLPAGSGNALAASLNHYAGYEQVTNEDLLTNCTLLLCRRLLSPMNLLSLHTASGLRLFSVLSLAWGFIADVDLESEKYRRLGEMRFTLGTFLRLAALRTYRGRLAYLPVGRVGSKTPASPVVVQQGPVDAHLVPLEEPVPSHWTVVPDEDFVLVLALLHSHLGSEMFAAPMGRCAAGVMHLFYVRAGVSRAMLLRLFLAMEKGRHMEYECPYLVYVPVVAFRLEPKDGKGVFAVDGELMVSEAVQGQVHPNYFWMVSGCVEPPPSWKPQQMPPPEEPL

Structure (SMILES)	inhibition [1] [%]	inhibition [2] [%]	inhibition [3] [%]	inhibition [4] [%]	inhibition [5] [%]	inhibition [6] [%]	inhibition [7] [%]	inhibition [8] [%]	inhibition [9] [%]	inhibition [10] [%]	inhibition [11] [%]	inhibition [12] [%]	inhibition [13] [%]	inhibition [14] [%]	inhibition [15] [%]	inhibition [16] [%]	inhibition [17] [%]	inhibition [18] [%]	inhibition [19] [%]	inhibition [20] [%]
CS(=O)(=O)Nc1ccc(N/C=C2\C(=O)Nc3ccccc32)cc1	0.22	-1.15	0.65	2.93	0.34	-1.19	13.7	-4.89	-1.38	-4.27	7.71	-1.43	-2.34	-2.87	-3.33	-1.58	-2.98	-4.38	-3.48	-0.57
COc1cc2c(cc1Nc1nc(N3CCc4ccccc43)c3cc[nH]c3n1)N(C(=O)CN(C)C)CC2	-1.12	-0.36	0.81	0.13	-9.3	2.9	0.37	4.25	-1.42	0.88	-0.46	1.31	1	2.74	3.53	0.8	-0.68	3.4	3.29	4.32

Reference: ChEMBL document CHEMBL1961873, “Compounds: GSK PKIS; Assays: Nanosyn kinase panel” (2012)
